Reference: PubChem BioAssay (Tox21)
Results filed as inconclusive are left out. The source made the active and inactive calls. Unless noted, the call rests on the fitted dose curve; in most records, active means well fitted curve in the direction sought with a large enough effect in the repeat runs; inconclusive means weak or mixed curves; inactive means no such curve, though single readings can be large; an effect the other way counts as inactive or inconclusive.

Columns and labels:
[1] = qHTS assay for small molecule agonists of the p53 signaling pathway (AID 651631; calls by dose curve; further: nearly all actives have a fitted effect of over 15% in size)
Outline: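 HCT-116 cells carrying a stable p53 response element–beta-lactamase reporter were plated, rested 5 h at 37 °C, then exposed to compound in DMSO for 16 h at 37 °C; reporter activity was read as FRET substrate fluorescence after 2 h at room temperature.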

[2] = qHTS assay for small molecules that induce genotoxicity in human embryonic kidney cells expressing luciferase-tagged ATAD5 (AID 651632); further: nearly all actives have a fitted effect of over 15% in size
Outline: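 Luminescent reporter readout, HEK293T ATAD5-luc line: 16 hr drug exposure (37C, 5% CO2) followed by Amplite, 30 min RT.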

[3] = qHTS assay for small molecule agonists of the p53 signaling pathway - cell viability (AID 651633; calls by dose curve; further: series mostly up to about 83 µM; nearly all actives have a fitted effect of over 30% in size)
Outline: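 p53RE-bla cells were treated with compound for 16 hours at 37 C. Cytotoxicity was then measured as CellTiter-Glo luminescence after 30 min at room temperature.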

[4] = qHTS assay for small molecules that induce genotoxicity in human embryonic kidney cells expressing luciferase-tagged ATAD5 - cell viability (AID 651634; calls by dose curve; further: nearly all actives have a fitted effect of over 25% in size)
Outline: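 Viability read: CellTiter-Fluor fluorescence, 30 min at 37C. Cells: HEK293T, luciferase-tagged ATAD5. Exposure: 15.5 hr, 37C, 5% CO2, compound or DMSO vehicle.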

[5] = qHTS assay for small molecule disruptors of the mitochondrial membrane potential - cell viability (AID 720634; calls by dose curve;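 further: human HepG2 liver cancer cells; series mostly up to about 83 µM; nearly all actives have a fitted effect of over 20% in size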)
Outline: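 HepG2, 1 hr compound, 37 C. ATP luminescence via CellTiter-Glo, 30 min RT, same well as m-MPI.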

[6] = qHTS assay for small molecule disruptors of the mitochondrial membrane potential (AID 720635)
Outline: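 HepG2 cells exposed to compound 1 hr at 37C, then Mito-MPS dye 30 min. Ratio read of aggregate (540/590 nm) versus monomer (490/535 nm) fluorescence.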

[7] = qHTS assay to test for compound auto fluorescence at 590 nm (red) in HepG2 cells (AID 720674)
Outline: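 HepG2 cells, 2,000 per well in MEM with 10% FBS, attached overnight at 37 C, then got 23 nL compound or DMSO. After 1 hr at 37 C, 5% CO2, red fluorescence was read at 540/590 nm against Rose Bengal sodium as reference.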

[8] = qHTS assay to test for compound auto fluorescence at 535 nm (green) in HepG2 cells (AID 720675)
[9] = qHTS assay to test for compound auto fluorescence at 460 nm (blue) in HEK293 cells (AID 720678)
Outline: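 HEK293, 2,000 cells/well, 10% dialyzed FBS; attach 4-5 hr 37C; pin compound or DMSO; o/n 37C/5% CO2; fluorescence 405/460 nm; triamterene-equivalent units.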

[10] = qHTS assay to test for compound auto fluorescence at 590 nm (red) in HEK293 cells (AID 720679)
Outline: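 Intensity at 540nm excitation and 590nm emission is reported as Rose Bengal sodium-equivalent autofluorescence. Measurements followed overnight exposure (37C, 5% CO2) of HEK293 cells, 2,000 per well, to 23 nL compound.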

[11] = qHTS assay to test for compound auto fluorescence at 460 nm (blue) in HEK293 cell free culture (AID 720681)
Outline: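 Compounds were added to cell-free DMEM with 10% FBS and fluorescence read directly. The blue channel used 405 nm excitation and 460 nm emission, with triamterene as the reference fluorophore.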

[12] = qHTS assay to test for compound auto fluorescence at 535 nm (green) in HEK293 cell free culture (AID 720682)
Outline: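 Read-out: 485/535 nm fluorescence intensity, calibrated against fluorescein. Medium only (DMEM + 10% FBS, no cells); test compound or DMSO vehicle added by pintool before plate reading.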

[13] = qHTS assay to test for compound auto fluorescence at 590 nm (red) in HEK293 cell free culture (AID 720683)
Outline: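 Cell-free wells of DMEM with 10% FBS received compound, and intrinsic fluorescence was read at excitation/emission 540/590 nm. Values expressed as equivalence to Rose Bengal sodium.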

[14] = qHTS assay to test for compound auto fluorescence at 590 nm (red) in HepG2 cell free culture (AID 720684)
Outline: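 Compound was pinned into wells holding MEM with 10% FBS and no cells, and red fluorescence was read at Ex/Em 540/590 nm. Signal is expressed as auto fluorescence equivalency relative to Rose Bengal sodium.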

[15] = qHTS assay to test for compound auto fluorescence at 460 nm (blue) in HepG2 cell free culture (AID 720685)
Outline: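 Compound (23 nL) or DMSO pinned into cell-free MEM with 10% FBS; blue fluorescence read at 405/460 nm excitation/emission, expressed as auto-fluorescence equivalency to triamterene.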

[16] = qHTS assay to test for compound auto fluorescence at 535 nm (green) in HepG2 cell free culture (AID 720686)
[17] = qHTS assay to test for compound auto fluorescence at 460 nm (blue) in HepG2 cells (AID 720687)
Outline: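 HepG2 cells in MEM with 10% FBS, attached overnight at 37 C, were exposed to compound or DMSO for 1 hr at 37 C, 5% CO2. Blue fluorescence was read at 405/460 nm, with triamterene as reference fluorophore.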

[18] = qHTS assay to test for compound auto fluorescence at 535 nm (green) in HEK293 cells (AID 720680)
[19] = target: Glucocorticoid receptor (Homo sapiens) (UniProt P04150); test: qHTS assay to identify small molecule agonists of the glucocorticoid receptor (GR) signaling pathway (AID 720691; active means well fitted activation curve with a large enough effect in the signal ratio in the repeat runs, not every such curve was filed as active; the % refers to the signal ratio)
Sequence of Glucocorticoid receptor (Homo sapiens) (P04150 whole entry, looked up): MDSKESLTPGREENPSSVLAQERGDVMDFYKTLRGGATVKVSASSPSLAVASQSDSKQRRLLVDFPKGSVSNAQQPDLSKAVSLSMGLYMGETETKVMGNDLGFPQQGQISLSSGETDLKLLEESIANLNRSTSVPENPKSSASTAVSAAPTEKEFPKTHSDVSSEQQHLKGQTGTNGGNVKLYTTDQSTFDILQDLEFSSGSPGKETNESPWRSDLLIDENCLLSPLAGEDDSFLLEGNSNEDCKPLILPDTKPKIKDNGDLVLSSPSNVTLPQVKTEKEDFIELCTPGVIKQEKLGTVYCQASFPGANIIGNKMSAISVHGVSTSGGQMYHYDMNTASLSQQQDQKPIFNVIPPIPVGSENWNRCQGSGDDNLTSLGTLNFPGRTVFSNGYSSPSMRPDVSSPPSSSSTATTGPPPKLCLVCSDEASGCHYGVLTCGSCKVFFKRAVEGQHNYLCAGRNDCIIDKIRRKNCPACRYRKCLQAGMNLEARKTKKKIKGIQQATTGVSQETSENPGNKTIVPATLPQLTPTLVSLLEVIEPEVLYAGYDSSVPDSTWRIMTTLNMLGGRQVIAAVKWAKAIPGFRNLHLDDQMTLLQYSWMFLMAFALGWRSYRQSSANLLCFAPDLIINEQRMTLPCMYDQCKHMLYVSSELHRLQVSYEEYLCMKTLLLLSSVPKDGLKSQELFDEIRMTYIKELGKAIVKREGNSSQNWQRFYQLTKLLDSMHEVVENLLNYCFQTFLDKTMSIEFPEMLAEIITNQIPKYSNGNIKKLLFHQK
Outline: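 qHTS in GR-bla HeLa cells: 4 h settling at 37 C/5% CO2, 18 h compound incubation at 37 C, 2 h LiveBLAzer B/G FRET substrate at room temperature, fluorescence intensity measured.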

[20] = target: Glucocorticoid receptor (Homo sapiens) (UniProt P04150); test: qHTS assay to identify small molecule antagonists of the glucocorticoid receptor (GR) signaling pathway (AID 720692; active means well fitted inhibition curve with a large enough effect in the signal ratio in the repeat runs, not every such curve was filed as active; the % refers to the signal ratio)
Outline: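 Inhibition of glucocorticoid signalling is measured in HeLa cells with a GRE-controlled beta-lactamase reporter; cells are co-treated with compound and 5 nM dexamethasone (final) for 18 h before FRET substrate readout.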
On the % scale 0 is the no-effect control and ±100 the full control effect.

CCCC(C)CC (stereo not drawn)
inactive: outcome [1] | outcome [2] | outcome [3] | Potency [4] | outcome [5] | Potency [6] | outcome [7] | outcome [8] | outcome [9] | outcome [10] | outcome [11] | outcome [12] | outcome [13] | outcome [14] | outcome [15] | outcome [16] | outcome [17]

CC(C)CCCC(C)CC=O (stereo not drawn)
inactive: outcome [1] | outcome [2] | outcome [3] | Potency [4] | outcome [5] | outcome [7] | outcome [8] | outcome [9] | outcome [10] | outcome [18] | outcome [11] | outcome [12] | outcome [13] | outcome [14] | outcome [15] | outcome [17]

CCCCCCCCCCCCCCCC(=O)NCCO
inactive: outcome [1] | outcome [2] | outcome [3] | Potency [4] | outcome [5] | Potency [6] | outcome [7] | outcome [9] | outcome [10] | outcome [18] | outcome [11] | outcome [12] | outcome [13] | outcome [14] | outcome [15] | outcome [16] | outcome [17]

NC(=O)NC(=O)Cc1ccccc1
inactive: outcome [1] | outcome [2] | outcome [3] | Potency [4] | outcome [5] | outcome [7] | outcome [8] | outcome [9] | outcome [10] | outcome [18] | outcome [11] | outcome [12] | outcome [13] | outcome [14] | outcome [15] | outcome [16] | outcome [17] | Potency [19] | outcome [20]

O=c1[nH]c(=O)c2ccccc2o1
inactive: outcome [1] | outcome [2] | outcome [3] | Potency [4] | outcome [5] | Potency [6] | outcome [7] | outcome [8] | outcome [9] | outcome [10] | outcome [18] | outcome [11] | outcome [12] | outcome [13] | outcome [14] | outcome [15] | outcome [16] | outcome [17]

Cc1cc(C)cc([N+](=O)[O-])c1
inactive: outcome [1] | outcome [2] | outcome [3] | Potency [4] | outcome [5] | outcome [7] | outcome [8] | outcome [9] | outcome [10] | outcome [18] | outcome [11] | outcome [12] | outcome [13] | outcome [14] | outcome [15] | outcome [16] | outcome [17] | Potency [19] | outcome [20]

CCCCCC(=O)OCC
inactive: outcome [1] | outcome [2] | outcome [3] | Potency [4] | outcome [5] | outcome [7] | outcome [8] | outcome [9] | outcome [10] | outcome [18] | outcome [11] | outcome [12] | outcome [13] | outcome [14] | outcome [15] | outcome [16] | outcome [17] | Potency [19]

COC(OC)C(C)c1ccccc1 (stereo not drawn)
inactive: outcome [1] | outcome [2] | outcome [3] | Potency [4] | outcome [5] | Potency [6] | outcome [7] | outcome [8] | outcome [18] | outcome [11] | outcome [12] | outcome [13] | outcome [14] | outcome [15] | outcome [16] | outcome [17] | Potency [19] | outcome [20]

COC(=O)CCC(=O)O
inactive: outcome [1] | outcome [2] | outcome [3] | Potency [4] | outcome [5] | outcome [7] | outcome [8] | outcome [9] | outcome [10] | outcome [18] | outcome [11] | outcome [12] | outcome [13] | outcome [14] | outcome [15] | outcome [16] | outcome [17]

CC(=O)OC(C)(C)Cc1ccccc1
inactive: outcome [1] | outcome [2] | outcome [3] | Potency [4] | outcome [5] | Potency [6] | outcome [7] | outcome [8] | outcome [9] | outcome [10] | outcome [18] | outcome [11] | outcome [12] | outcome [13] | outcome [14] | outcome [15] | outcome [16] | outcome [17]

Cc1cc(O)c2c(c1)C(=O)c1cccc(O)c1C2=O
inactive: outcome [1] | outcome [2] | outcome [3] | Potency [4] | outcome [5] | outcome [7] | outcome [8] | outcome [9] | outcome [10] | outcome [18] | outcome [11] | outcome [12] | outcome [13] | outcome [14] | outcome [15] | outcome [16] | outcome [17] | Potency [19]

CC(C)COC(=O)/C=C/c1ccccc1
inactive: outcome [1] | outcome [2] | outcome [3] | Potency [4] | outcome [5] | Potency [6] | outcome [7] | outcome [8] | outcome [9] | outcome [10] | outcome [18] | outcome [11] | outcome [12] | outcome [13] | outcome [14] | outcome [15] | outcome [16] | outcome [17]

NS(=O)(=O)c1cc2c(cc1Cl)NC(C(Cl)Cl)NS2(=O)=O (stereo not drawn)
inactive: outcome [1] | outcome [2] | outcome [3] | Potency [4] | fluorescence, relative to Rose Bengal [7] 0.314% [at 18.6 µM] | fluorescence, % of fluorescein control [8] 0.136% [at 18.6 µM] | fluorescence, % of triamterene [9] -0.178% [at 18.6 µM] | fluorescence, % of fluorescein [18] 0.0129% [at 18.6 µM] | fluorescence, % of fluorescent control [11] -0.0271% [at 18.6 µM] | activity change [12] -0.0213% [at 18.6 µM] | fluorescence, % of fluorescent control [13] 0.0566% [at 18.6 µM] | fluorescence, % of Rose Bengal [14] -0.224% [at 18.6 µM] | fluorescence, % of fluorescent control [15] -0.0397% [at 18.6 µM] | fluorescence, % of fluorescein control [16] -0.0047% [at 18.6 µM] | fluorescence, % of fluorescent control [17] -0.0034% [at 18.6 µM]
